About 8,800 targets were measured; listed, in parts, are those with a hit and a random draw of the rest. About 0.5% of all pairs of compound and target were hits. A number with no mark means an inactive call.
Key:
Experiment in all cases: log2 fold change, soluble protein after heating vs DMSO (PISA); higher = thermal stabilisation; K562 lysate, 10 uM; active = over 0.2 and 3.5 SD of the protein, either way, in both replicates (recomputed)
erlotinib = compound: C#Cc1cccc(Nc2ncnc3cc(OCCOC)c(OCCOC)cc23)c1 [erlotinib]
How it was run: (§1)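 Quantification was by TMTpro 16plex LC-MS/MS with equalised channel sums, applied to the supernatant after 21,000xg for 90 min. Samples were crude K562 extract at 1 mg/mL protein in PBS pH 7.4 with 1 mM MgCl2, treated with 10 μM compound for 30 min, heated for 3 min across 48°C-58°C, pooled and brought to 0.5% NP-40 at 4°C. Values are log-two fold changes in thermal stability relative to solvent controls, from duplicates.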

[1] = compound: C/C(=N\NC(=O)C1=CC(=CC=C1)S(=O)(=O)N2CCOCC2)/C3=C(C=CC(=C3)Cl)O
How it was run: as §1

[2] = compound: C1=CC(=CC=C1C2=NC3=C(N2)C=C(C=C3)C(=O)N)OC4=CC=C(C=C4)Cl
How it was run: as §1

[3] = compound: C1=CC2=C(C=CC(=C2)/C=C\3/C(=O)NC(=NCC4=CC=CS4)S3)N=C1
How it was run: as §1

[4] = compound: C1=CC2=NC=CN=C2C=C1/C=C/3\C(=O)NC(=O)S3
How it was run: as §1

[5] = compound: C1=CC=C(C=C1)C2=NC(=C(N2)C3=CC=NC=C3)C4=CC(=C(C=C4)Cl)O
How it was run: as §1

[6] = compound: C1=CC=C2C(=C1)C3=NNC4=CC=CC(=C43)C2=O
How it was run: as §1

[7] = compound: C1CCN(C1)C(=O)NC2=CC=CC(=C2)NC3=NC=C(C(=N3)NCCC4=CN=CN4)Br
How it was run: as §1

[8] = compound: C1CN(CCC1(CC2=CC=C(C=C2)Cl)N)C3=NC=NC4=C3C=CN4
How it was run: as §1

IRAK-1-4 Inhibitor I = compound: C1COCCN1CCN2C3=CC=CC=C3N=C2NC(=O)C4=CC(=CC=C4)[N+](=O)[O-] [IRAK-1-4 Inhibitor I]
How it was run: as §1

ibrutinib = compound: C=CC(=O)N1CCC[C@@H](n2nc(-c3ccc(Oc4ccccc4)cc3)c3c(N)ncnc32)C1 [ibrutinib]
How it was run: as §1

[9] = compound: CC(=O)c1cnc2ccc(-c3cc(Cl)c(O)c(Cl)c3)nc2c1N[C@H]1CC[C@H](CN(C)C)CC1
How it was run: as §1

ralimetinib = compound: CC(C)(C)Cn1c(N)nc2ccc(-c3[nH]c(C(C)(C)C)nc3-c3ccc(F)cc3)nc21 [ralimetinib]
How it was run: as §1

[10] = compound: CC(C)(O)CC(=O)NCCn1ccc2ncnc(Nc3ccc(Oc4cccc(C(F)(F)F)c4)c(Cl)c3)c21
How it was run: as §1

[11] = compound: CC(C)C1=C2N=C(C=C(N2N=C1)NCC3=CC=CC=C3)NCCCCCCN
How it was run: as §1

[12] = compound: CC1=C(C(CC(=O)N1)C2=CC=C(C=C2)C(F)(F)F)C(=O)NC3=C(C=C4C(=C3)C=NN4)F
How it was run: as §1

[13] = compound: CC1=C(C2=C(C=C1)C(=O)C3=CC=CC=C3N2CCCN)C
How it was run: as §1

[14] = compound: CC1=C(C=C(C=C1)NC(=O)C2=CC(=CC=C2)C(C)(C)C#N)NC3=CC4=C(C=C3)N=CN(C4=O)C
How it was run: as §1

[15] = compound: CC1=C(C=C(C=C1)NC(=O)C2=CC(=CC=C2)N(C)C)NC(=O)C3=CC=C(C=C3)O
How it was run: as §1

[16] = compound: CC1=CC=C(C=C1)SC2=C3C=C(SC3=CN=C2)C(=O)N
How it was run: as §1

UniProt Q9Y448, sequence (Q9Y448 whole entry, looked up): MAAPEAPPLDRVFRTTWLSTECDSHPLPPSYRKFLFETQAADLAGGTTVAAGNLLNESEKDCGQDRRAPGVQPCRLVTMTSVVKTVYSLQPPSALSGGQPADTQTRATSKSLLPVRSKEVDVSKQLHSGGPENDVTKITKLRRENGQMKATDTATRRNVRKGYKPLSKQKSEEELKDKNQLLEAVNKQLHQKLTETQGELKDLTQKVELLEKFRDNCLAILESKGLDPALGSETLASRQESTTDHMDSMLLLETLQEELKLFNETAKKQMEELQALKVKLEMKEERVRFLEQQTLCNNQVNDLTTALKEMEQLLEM
UniProt Q9H9A6, sequence (Q9H9A6 whole entry, looked up): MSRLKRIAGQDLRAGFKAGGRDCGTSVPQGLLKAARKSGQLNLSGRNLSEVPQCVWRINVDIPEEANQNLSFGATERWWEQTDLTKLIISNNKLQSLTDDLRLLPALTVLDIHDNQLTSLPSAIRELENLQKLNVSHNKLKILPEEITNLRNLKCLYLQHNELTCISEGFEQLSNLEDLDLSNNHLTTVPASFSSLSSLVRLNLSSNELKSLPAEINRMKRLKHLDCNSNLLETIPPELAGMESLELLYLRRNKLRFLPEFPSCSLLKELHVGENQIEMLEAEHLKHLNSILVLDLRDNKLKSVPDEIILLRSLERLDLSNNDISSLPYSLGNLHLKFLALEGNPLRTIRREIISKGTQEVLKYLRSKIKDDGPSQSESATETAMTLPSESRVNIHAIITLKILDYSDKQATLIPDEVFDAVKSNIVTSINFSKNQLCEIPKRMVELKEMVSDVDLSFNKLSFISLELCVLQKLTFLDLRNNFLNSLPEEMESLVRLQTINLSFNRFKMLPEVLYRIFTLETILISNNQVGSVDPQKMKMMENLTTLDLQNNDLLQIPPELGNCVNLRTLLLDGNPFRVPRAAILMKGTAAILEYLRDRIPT
UniProt Q9BQ69, sequence (Q9BQ69 whole entry, looked up): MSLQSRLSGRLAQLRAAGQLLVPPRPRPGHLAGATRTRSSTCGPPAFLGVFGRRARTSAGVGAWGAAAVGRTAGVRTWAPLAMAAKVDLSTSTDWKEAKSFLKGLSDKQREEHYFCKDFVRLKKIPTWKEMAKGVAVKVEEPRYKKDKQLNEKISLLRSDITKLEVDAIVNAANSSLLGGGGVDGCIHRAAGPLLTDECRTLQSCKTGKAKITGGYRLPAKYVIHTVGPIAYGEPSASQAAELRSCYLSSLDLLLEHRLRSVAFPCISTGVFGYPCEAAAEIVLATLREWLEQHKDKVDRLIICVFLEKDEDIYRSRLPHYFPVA
UniProt Q00013, sequence (Q00013 whole entry, looked up): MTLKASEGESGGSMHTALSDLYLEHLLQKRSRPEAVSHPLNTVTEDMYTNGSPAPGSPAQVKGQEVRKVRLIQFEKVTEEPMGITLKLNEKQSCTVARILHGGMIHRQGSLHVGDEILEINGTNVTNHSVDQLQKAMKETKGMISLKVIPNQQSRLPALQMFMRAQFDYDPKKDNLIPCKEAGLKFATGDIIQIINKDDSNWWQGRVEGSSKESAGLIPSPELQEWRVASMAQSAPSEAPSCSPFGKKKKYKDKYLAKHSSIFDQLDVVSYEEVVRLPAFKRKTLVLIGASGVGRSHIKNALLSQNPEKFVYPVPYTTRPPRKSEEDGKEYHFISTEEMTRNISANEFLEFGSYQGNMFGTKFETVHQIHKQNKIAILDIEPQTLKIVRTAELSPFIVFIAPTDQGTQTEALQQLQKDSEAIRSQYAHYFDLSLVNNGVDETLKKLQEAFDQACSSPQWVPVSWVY
UniProt P52732, sequence (P52732 whole entry, looked up): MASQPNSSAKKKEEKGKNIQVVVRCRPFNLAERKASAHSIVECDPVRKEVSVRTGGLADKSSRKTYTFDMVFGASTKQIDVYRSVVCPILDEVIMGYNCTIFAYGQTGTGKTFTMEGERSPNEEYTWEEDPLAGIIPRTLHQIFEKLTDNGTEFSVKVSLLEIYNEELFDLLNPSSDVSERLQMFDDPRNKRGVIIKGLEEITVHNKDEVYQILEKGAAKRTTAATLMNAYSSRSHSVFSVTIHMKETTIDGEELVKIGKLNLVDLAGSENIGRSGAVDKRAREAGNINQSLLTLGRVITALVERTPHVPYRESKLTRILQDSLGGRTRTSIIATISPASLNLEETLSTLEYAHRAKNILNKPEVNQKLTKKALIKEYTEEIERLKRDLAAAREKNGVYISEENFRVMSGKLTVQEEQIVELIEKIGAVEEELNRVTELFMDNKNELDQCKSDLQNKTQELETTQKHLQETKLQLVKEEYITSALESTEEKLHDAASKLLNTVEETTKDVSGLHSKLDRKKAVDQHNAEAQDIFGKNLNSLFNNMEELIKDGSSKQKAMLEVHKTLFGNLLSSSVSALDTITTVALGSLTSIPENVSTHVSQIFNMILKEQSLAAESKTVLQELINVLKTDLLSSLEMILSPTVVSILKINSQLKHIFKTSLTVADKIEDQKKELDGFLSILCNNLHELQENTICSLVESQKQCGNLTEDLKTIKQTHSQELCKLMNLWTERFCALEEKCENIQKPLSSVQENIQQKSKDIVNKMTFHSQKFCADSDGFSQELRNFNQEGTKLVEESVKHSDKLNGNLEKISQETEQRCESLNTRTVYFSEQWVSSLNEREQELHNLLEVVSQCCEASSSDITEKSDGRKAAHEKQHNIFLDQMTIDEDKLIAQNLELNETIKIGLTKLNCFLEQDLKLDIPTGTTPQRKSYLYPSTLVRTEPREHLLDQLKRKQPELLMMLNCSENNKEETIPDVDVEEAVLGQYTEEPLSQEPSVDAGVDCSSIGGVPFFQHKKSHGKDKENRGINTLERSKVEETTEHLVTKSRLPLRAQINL
UniProt Q15031, sequence (Q15031 whole entry, looked up): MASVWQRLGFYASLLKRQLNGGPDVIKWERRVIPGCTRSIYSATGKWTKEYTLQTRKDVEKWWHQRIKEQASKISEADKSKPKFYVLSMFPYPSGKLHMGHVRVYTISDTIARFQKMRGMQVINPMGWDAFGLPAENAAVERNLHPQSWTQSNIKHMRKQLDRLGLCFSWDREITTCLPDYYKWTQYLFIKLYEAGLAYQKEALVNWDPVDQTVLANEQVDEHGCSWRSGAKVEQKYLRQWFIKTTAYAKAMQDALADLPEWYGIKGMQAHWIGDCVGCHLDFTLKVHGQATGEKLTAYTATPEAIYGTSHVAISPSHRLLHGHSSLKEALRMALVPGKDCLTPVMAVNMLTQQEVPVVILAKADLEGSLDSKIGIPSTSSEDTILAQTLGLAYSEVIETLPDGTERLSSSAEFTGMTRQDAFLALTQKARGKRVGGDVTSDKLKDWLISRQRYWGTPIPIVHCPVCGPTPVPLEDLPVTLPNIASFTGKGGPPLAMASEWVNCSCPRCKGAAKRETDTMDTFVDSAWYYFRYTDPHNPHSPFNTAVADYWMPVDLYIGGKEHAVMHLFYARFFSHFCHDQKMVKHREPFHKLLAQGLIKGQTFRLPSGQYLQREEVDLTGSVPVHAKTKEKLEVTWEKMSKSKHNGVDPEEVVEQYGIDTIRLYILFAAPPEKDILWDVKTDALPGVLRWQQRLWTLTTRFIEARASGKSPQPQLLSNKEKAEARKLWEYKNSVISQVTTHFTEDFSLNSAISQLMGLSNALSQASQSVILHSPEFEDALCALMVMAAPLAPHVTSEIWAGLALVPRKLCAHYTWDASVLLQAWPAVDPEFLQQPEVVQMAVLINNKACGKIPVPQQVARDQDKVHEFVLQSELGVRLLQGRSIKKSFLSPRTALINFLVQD
UniProt Q9Y250, sequence (Q9Y250 whole entry, looked up): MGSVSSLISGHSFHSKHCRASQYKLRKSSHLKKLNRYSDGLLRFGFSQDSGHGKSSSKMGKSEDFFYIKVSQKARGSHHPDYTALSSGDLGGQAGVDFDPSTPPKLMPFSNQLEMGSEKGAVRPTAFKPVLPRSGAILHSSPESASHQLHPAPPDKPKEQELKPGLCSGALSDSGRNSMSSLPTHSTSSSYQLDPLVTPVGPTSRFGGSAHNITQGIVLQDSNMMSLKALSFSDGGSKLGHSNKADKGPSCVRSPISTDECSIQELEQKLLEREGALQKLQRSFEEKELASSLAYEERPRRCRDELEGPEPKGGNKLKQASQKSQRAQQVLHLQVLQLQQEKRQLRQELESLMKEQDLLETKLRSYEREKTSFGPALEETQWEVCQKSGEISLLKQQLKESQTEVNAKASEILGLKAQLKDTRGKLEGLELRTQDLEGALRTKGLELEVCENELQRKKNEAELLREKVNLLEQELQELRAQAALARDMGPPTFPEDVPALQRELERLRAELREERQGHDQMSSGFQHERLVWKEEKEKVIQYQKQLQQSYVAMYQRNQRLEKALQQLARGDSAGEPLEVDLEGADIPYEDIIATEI
UniProt Q9NVC6, sequence (Q9NVC6 whole entry, looked up): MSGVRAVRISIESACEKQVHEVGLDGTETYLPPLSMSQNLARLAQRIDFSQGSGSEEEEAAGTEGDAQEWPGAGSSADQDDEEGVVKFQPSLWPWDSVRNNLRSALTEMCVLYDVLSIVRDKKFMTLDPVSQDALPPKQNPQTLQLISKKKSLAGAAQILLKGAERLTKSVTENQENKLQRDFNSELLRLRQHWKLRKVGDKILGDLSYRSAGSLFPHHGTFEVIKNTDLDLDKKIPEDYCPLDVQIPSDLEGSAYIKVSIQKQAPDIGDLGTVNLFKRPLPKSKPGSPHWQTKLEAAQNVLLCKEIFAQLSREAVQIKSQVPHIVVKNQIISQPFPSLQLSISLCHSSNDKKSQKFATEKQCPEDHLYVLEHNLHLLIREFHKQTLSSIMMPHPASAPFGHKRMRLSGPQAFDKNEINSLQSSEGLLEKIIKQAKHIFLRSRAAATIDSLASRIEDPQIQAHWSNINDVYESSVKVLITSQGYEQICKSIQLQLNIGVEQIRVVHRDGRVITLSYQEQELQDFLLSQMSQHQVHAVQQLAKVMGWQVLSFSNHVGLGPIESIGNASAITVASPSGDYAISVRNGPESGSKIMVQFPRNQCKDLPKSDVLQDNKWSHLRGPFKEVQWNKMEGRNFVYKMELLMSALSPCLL

Row | Target | log2 fold change (erlotinib) | log2 fold change [1] | log2 fold change [2] | log2 fold change [3] | log2 fold change [4] | log2 fold change [5] | log2 fold change [6] | log2 fold change [7] | log2 fold change [8] | log2 fold change (IRAK-1-4 Inhibitor I) | log2 fold change (ibrutinib) | log2 fold change [9] | log2 fold change (ralimetinib) | log2 fold change [10] | log2 fold change [11] | log2 fold change [12] | log2 fold change [13] | log2 fold change [14] | log2 fold change [15] | log2 fold change [16]
1 | MLH1 (UniProt P40692) | 0.018 | 0.021 | -0.011 | 0.012 | -0.079 | 0.025 | -0.019 | -0.037 | 0.015 | -0.002 | 0.01 | -0.009 | 0.02 | -0.035 | -0.018 | 0.017 | -0.055 | 0.014 | -0.006 | 0.03
2 | MLST8 (UniProt Q9BVC4) | 0.038 | 0.008 | -0.041 | 0.015 | 0.012 | 0.015 | 0.002 | -0.091 | 0.033 | -0.001 | 0 | 0.011 | -0.038 | 0.021 | 0.063 | -0.042 | -0.021 | -0.003 | 0.044 | 0.023
3 | MON2 isoform 5 (UniProt Q7Z3U7) | 0.031 | -0.031 | -0.018 | 0.019 | 0.001 | -0.016 | -0.021 | 0.012 | 0.04 | 0.009 | -0.027 | 0.001 | 0.017 | -0.042 | -0.02 | 0.012 | 0.002 | 0.01 | 0.025 | 0
4 | MRPL15 (UniProt Q9P015) | 0.037 | -0.16 | 0.051 | -0.026 | -0.055 | -0.017 | 0.004 | -0.023 | -0.016 | 0.034 | 0.003 | -0.078 | -0.024 | -0.056 | -0.01 | -0.007 | -0.133 | 0.032 | 0.009 | -0.023
5 | KIF11 (UniProt P52732) | -0.014 | 0.012 | -0.016 | -0.004 | -0.004 | -0.004 | -0.023 | -0.005 | -0.013 | -0.033 | 0.005 | -0.003 | 0.029 | 0.01 | 0.007 | 0.005 | 0.01 | -0.019 | 0.014 | 0.015
6 | KNSTRN (UniProt Q9Y448) | -0.007 | -0.003 | -0.018 | 0.006 | -0.018 | 0.015 | 0.012 | 0.036 | -0.061 | -0.039 | -0.017 | 0.018 | 0.027 | 0.081 | -0.008 | 0.022 | -0.023 | -0.032 | 0 | 0.002
7 | MED10 (UniProt Q9BTT4) | 0.049 | -0.077 | 0.044 | 0.028 | -0.149 | -0.015 | 0.029 | 0.102 | 0.101 | -0.022 | -0.029 | -0.087 | -0.015 | -0.055 | -0.019 | -0.013 | -0.025 | 0.02 | 0.074 | 0.074
8 | LRRC40 (UniProt Q9H9A6) | -0.014 | 0.009 | 0.004 | -0.002 | -0.028 | -0.015 | -0.014 | -0.036 | -0.011 | -0.017 | 0.017 | 0.011 | 0.019 | 0.025 | -0.011 | 0.015 | 0.002 | -0.073 | 0.01 | -0.007
9 | MRPL46 (UniProt Q9H2W6) | -0.027 | -0.01 | -0.039 | -0.124 | -0.069 | 0.023 | 0.089 | -0.009 | -0.064 | 0.035 | -0.101 | 0.018 | 0.048 | 0.026 | -0.064 | -0.002 | 0.005 | -0.002 | 0.026 | 0.021
10 | LZTS1 (UniProt Q9Y250) | 0.182 | 0.832 | 0.291 | -0.011 | -0.12 | 0.113 | -0.075 | -0.2 | -0.07 | 0.055 | 0.104 | -0.008 | 0.049 | -0.176 | 0.116 | -0.028 | -0.233 | 0.705 | -0.111 | -0.007
11 | MBD2 (UniProt Q9UBB5) | 0.013 | -0.933 | -0.003 | 0.05 | -0.016 | 0.094 | 0.023 | -0.069 | -0.011 | 0.016 | 0.013 | 0.018 | -0.043 | -0.03 | 0.016 | -0.013 | -0.017 | -0.053 | -0.048 | 0.007
12 | MPP1 (UniProt Q00013) | 0.014 | 0.017 | -0.007 | -0.008 | -0.025 | 0.014 | -0.014 | 0.003 | 0.018 | -0.007 | 0.035 | 0.011 | -0.01 | -0.002 | 0.02 | -0.019 | 0.018 | 0.022 | 0.012 | -0.004
13 | MACROD1 (UniProt Q9BQ69) | 0.025 | 0.017 | 0.009 | 0.02 | 0.283 | -0.005 | -0.074 | 0.131 | -0.002 | 0.081 | 0 | 0.015 | 0.098 | -0.024 | -0.008 | 0.022 | 0.017 | -0.101 | 0.064 | 0.065
14 | MED17 (UniProt Q9NVC6) | -0.017 | 0.062 | 0.019 | 0.065 | -0.017 | 0.014 | -0.055 | -0.007 | -0.03 | -0.012 | 0.018 | 0.003 | 0 | -0.003 | -0.017 | 0.04 | 0.019 | 0 | 0.021 | 0.001
15 | LRPPRC (UniProt P42704) | 0.04 | 0.028 | -0.02 | 0.048 | 0.067 | -0.004 | -0.017 | -0.012 | 0.006 | 0.006 | 0.006 | 0.023 | 0.027 | 0.019 | 0.018 | -0.011 | 0.038 | -0.009 | 0.052 | 0.016
16 | LARS2 (UniProt Q15031) | 0.027 | 0.033 | 0.549 (active) | -0.012 | -0.041 | 0.014 | 0.029 | 0.03 | 0.039 | -0.021 | 0.009 | 0.034 | 0.026 | 0.156 | -0.027 | 0.02 | 0.063 | -0.036 | 0.046 | 0.028

Source: the supplement of paper PMC10849652
